# Only some compounds are listed: those with a hit (about 4.5% of all), similar ones and a draw of the others.
# GDH-TPI counter-1 = GDH-TPI coupling enzyme inhibitors, primary screen, artefact control for M. tuberculosis FBA inhibitor project, biochemical, absorbance, full deck | inhibition, % at 4.8 µM | 360,000 compounds, 1.2% hits | AID 588335, 2011 | GDH-TPI coupled enzyme counterscreen, NADH absorbance; in the data active means inhibition above about 30%;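 further: 0% = DMSO wells and 100% = wells lacking the enzyme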
# BJeLR viability = MLPCN primary cell-based screen for lethality selective to Ras in HRASV12 cells; 300,000 compounds, 0.17% hits; AID 1554, 2009; inhibition, % (test concentration not listed); BJeLR (HRASV12) viability, CellTiter-Glo ATP luminescence, 48 h; in the data active means inhibition above about 50%; inconclusive means no clear call, values can overlap the other calls
# PrP UTR inh = inhibition of PrP 5' UTR reporter expression; inhibition, % (concentration not given with the values); cell-based PrP 5' UTR mRNA reporter, plate reader; AID 488862, 2010; 340,000 compounds, 0.35% hits; in the data active means inhibition above about 52%; further: 0 = median of the neutral control wells
# Mtb FBA inh = Mtb FBA enzyme inhibitors, primary screen, biochemical, fluorescence, strain H37Rv | Fructose-bisphosphate aldolase (Mycobacterium tuberculosis (strain ATCC 25618 / H37Rv)), … | purified M. tuberculosis FBA, fluorescence read-out | inhibition, % at 1 µM | 360,000 compounds, 2.3% hits;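 further: 0% = vehicle and 100% = reference inhibitor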
# Target sequence (P9WQA3 whole entry, looked up): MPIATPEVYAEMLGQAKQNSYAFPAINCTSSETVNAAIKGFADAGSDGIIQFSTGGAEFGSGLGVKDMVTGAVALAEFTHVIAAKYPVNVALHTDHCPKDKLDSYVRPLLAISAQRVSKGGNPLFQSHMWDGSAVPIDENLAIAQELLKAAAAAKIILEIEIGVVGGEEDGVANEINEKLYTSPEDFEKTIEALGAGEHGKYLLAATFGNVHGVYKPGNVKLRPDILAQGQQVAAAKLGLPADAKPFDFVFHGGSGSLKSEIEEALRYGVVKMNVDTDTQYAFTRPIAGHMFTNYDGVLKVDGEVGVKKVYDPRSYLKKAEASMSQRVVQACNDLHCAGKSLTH
# PfHsp40 yeast = rescue of yeast from PfHsp40 toxicity, primary screen, S. cerevisiae, ATP luminescence | S. cerevisiae expressing PfHsp40, growth rescue | growth rescue, % at 12.5 µM | 340,000 compounds, 0.68% hits; in the data active means growth rescue above about 28%, passing the limit was not always enough; inconclusive means no clear call, values can overlap the other calls;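 further: yeast W303a lacking pdr1 and pdr3 grown in galactose medium; growth measured after three days at 30 °C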
# PrPC TRFRET = inhibitors of human cell surface prion protein PrPC, primary screen, cell-based, TR-FRET; 370,000 compounds, 0.43% hits; AID 720596, 2013; TR-FRET read-out; inhibition, % at 13.8 µM; Major prion protein (Homo sapiens), P04156; in the data active means inhibition above about 24%; further: 0% = median of the test wells and 100% = reference compound wells
# Mtb FBA inh conf = M. tuberculosis aldolase blockers, biochemical, fluorescence, strain H37Rv, confirmation | shares compounds with Mtb FBA inh | purified M. tuberculosis FBA, fluorescence read-out | inhibition, % at 1 µM | 5,600 compounds, 78% hits | AID 651616, 2012;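 further: 0% = vehicle wells and 100% = reference inhibitor wells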
# GDH-TPI counter-2 = GDH-TPI coupling enzyme inhibitors, artefact control for M. tuberculosis FBA inhibitor project, biochemical, fluorescence, high throughput; GDH-TPI coupled enzyme counterscreen; inhibition, % at 1 µM; 5,600 compounds, 81% hits; shares compounds with Mtb FBA inh; AID 652141, 2013; in the data active means inhibition above about 10%
# Active calls of the source: *; ? = inconclusive; . = no result shown; + = active, no number. Unless noted, no stated cut-off is given here; in the data, active means inhibition above about 27%; inactive means the rest.
SMILES,GDH-TPI counter-1,BJeLR viability,PrP UTR inh,Mtb FBA inh,PfHsp40 yeast,PrPC TRFRET,Mtb FBA inh conf,GDH-TPI counter-2
Brc1ccc(/C=N/Nc2nncc(-c3ccccc3)n2)o1,.,-6,.,.,.,-4,.,.
Cc1ccc(-n2c3nc(=O)n(C)c(=O)c-3cc3ccccc32)cc1,13,-2,.,27*,.,-15,93*,87*
Cc1ccc(Cn2c(=N)c(C(=O)NC3CCCC3)cc3c(=O)n4ccccc4nc32)cc1,9,-4,-17,53*,0,.,99*,98*
CC(Cl)C(=O)N1CCC(C(=O)NCC2COc3ccccc3O2)CC1 (stereo not given),.,.,.,.,.,-9,.,.
Cn1c(CN2CCOCC2)nnc1SCC(=O)Nc1cc(Cl)ccc1Cl,-6,-4,-5,27*,-1,-4,1,-9
CC(C)(C)c1ccc(C(=O)Nc2cc(Cl)c(F)cc2C(=O)O)cc1,.,.,.,.,.,4,.,.
CCOC(=O)c1c(N)sc2c1CCN(CCc1ccccc1)C2,13,-4,-12,2,-1,-11,.,.
CC(C)NC(=O)c1ccc2c(=O)n(CC3CCCO3)c(=S)[nH]c2c1 (stereo not given),6,8,-21,0,-1,-1,.,.
c1ccc2oc(-c3ccc4nc[nH]c4c3)nc2c1,9,6,-130,60*,1,-1,+,169*
O=C(NC1CCCCN(Cc2cccc(F)c2)C1=O)c1cccc(F)c1 (stereo not given),.,.,.,.,.,-7,.,.
CN(C)CCCNC(=O)c1cccc(-c2cnc3cccnn23)c1,5,.,.,102*,.,-3,+,+
Cc1cn(CC(C)C)c(=O)n(-c2ccccc2)c1=O,-5,.,-41,-3,-2,-10,.,.
Cc1ccc(C2=CC(c3ccc(C)cc3)n3ncnc3N2)cc1 (stereo not given),13,5,3,35*,69*,-9,119*,95*
O=C(c1nc2ccccn2c1CNCCn1ccc2ccccc21)N1CCOCC1,-5,2,3,-4,1,-14,.,.
CCN1C(=O)CSc2ccc(C(=O)NCc3ccco3)cc21,6,-9,-10,2,0,-6,.,.
COc1ccc2[nH]c3c(=O)n4c(nc3c2c1)SCCC4,1,-9,-40,71*,1,1,103*,88*
Cc1nn(-c2ccccc2)c2sc(C(=O)OC3CCOC3=O)cc12 (stereo not given),3,2,-15,56*,-1,5,31*,20*
CC1CCN(C(=O)c2cc(Cl)nc3ccccc23)CC1,-1,-4,-30,2,1,2,.,.
Cc1csc(NC(=O)c2ccccc2O)n1,21,-7,-40,66*,1,1,99*,85*
Nc1ccccc1C(=O)NCc1ccccc1,-5,2,-13,44*,-1,2,1,4
O=C(NCc1ccc(F)c(F)c1)C1Cc2c(-c3ccc4c(c3)OCO4)ccnc2O1 (stereo not given),-2,.,.,49*,.,6,177*,136*
N#CCC[C@H]1CC[C@]2(CCCN(Cc3cccc4ccccc34)C2)O1,.,.,.,.,.,-2,.,.
O=C(N[C@H](C(=O)N1CCC[C@H]1C(=O)NCCc1ccccc1Cl)c1ccccc1)C1CC1,.,.,.,.,.,-4,.,.
Cn1cc(/C=C(\NC(=O)c2ccccc2)C(=O)N2CCOCC2)c2ccccc21,24,5,-19,-3,1,1,.,.
CCCCNc1c(-c2cccc(-c3ccc(OC)cc3)c2)nc2cc(C)ccn12,10,.,-10,29*,8,18,66*,58*
SMILES,GDH-TPI counter-1,BJeLR viability,PrP UTR inh,Mtb FBA inh,PfHsp40 yeast,PrPC TRFRET,Mtb FBA inh conf,GDH-TPI counter-2
O=C(Oc1ccc([N+](=O)[O-])cc1)O[C@H]1CC[C@@]23CCCN2C(=O)CCC[C@H]3C1,.,.,.,.,.,-12,.,.
CCc1ccc2oc(=O)cc(CN3CCN(Cc4ccccc4)CC3)c2c1,6,3,-22,1,3,-1,.,.
O=C(Nc1cccc2ccccc12)N1CC=CCC1,-6,2,-5,40*,-1,1,5,3
Nc1ccc(C#Cc2c(-c3ccsc3)oc3ccc(N4CCOCC4)cc23)cc1,22,-5,-5,41*,1,13,102*,75*
Cc1ccc2cc3cc(C(=O)NCCCN4CC(C)CC(C)C4)oc3nc2c1 (stereo not given),14,-9,-14,85*,-1,-32,56*,36*
COC(=O)C1CN(Cc2cn(Cc3ccc(F)cc3)nn2)CCS(=O)(=O)N1Cc1ccc(F)cc1 (stereo not given),.,.,.,.,.,4,.,.
CC(Oc1ccc2c(-c3ccccc3)cc(=O)oc2c1)C(=O)NCCN1CCOCC1 (stereo not given),21,-1,-10,-2,-1,-8,.,.
Cc1nc2cc(-c3ccccc3)[nH]n2c(=O)c1C,6,2,-57,33*,1,-3,95*,62*
O=C(O)/C(=C\c1ccccc1OC(F)F)Sc1nnc(-c2ccc(F)cc2)o1,14,-7,-7,0,1,1,.,.
Cc1ccc2nc3c(cc(C#N)c(=N)n3Cc3cccnc3)c(=O)n2c1,.,-3,.,.,.,.,.,.
O=c1c2ccccc2nc2c3ccccc3c(NCc3ccccn3)nn12,2,.,-23,79*,9,1,+,180*
CCC(c1nnnn1-c1ccc2c(c1)OCCO2)N1CCN(c2ncccc2C(F)(F)F)CC1 (stereo not given),.,.,.,.,.,8,.,.
Cc1cc(N2CCN(CCO)CC2)n2nc(C)nc2n1,.,.,.,.,.,1,.,.
COc1ccc(CCNc2nc(C)nc3c2oc2ccccc23)cc1OC,5,3,-2,0,0,11,.,.
Cc1cccn2c(=O)c3cc(C(=O)N4COCC4(C)C)n(Cc4ccccc4)c3nc12,-9,0,-23,4,1,6,.,.
Cn1cc(C(=O)N2CCN(C(=O)c3ccco3)CC2)c2c3ccccc3n(C)c2c1=O,15,-21,1,37*,0,-8,-2,-3
O=c1c2ccccc2nc2c3ccccc3c(NCCO)nn12,8,1,0,33*,-1,-10,+,+

# Screening results (PubChem)
